According to the supplement of paper PMC10849652:
Targets with a hit are over-represented here; the source holds about 8,800 in all. About 0.5% of all pairs of compound and target were hits.

How the values were obtained:
Experiment in all cases: log2 fold change, soluble protein after heating vs DMSO (PISA); higher = thermal stabilisation; K562 lysate, 10 uM; active = over 0.2 and 3.5 SD of the protein, either way, in both replicates (recomputed)
vemurafenib = compound: CCCS(=O)(=O)Nc1ccc(F)c(C(=O)c2c[nH]c3ncc(-c4ccc(Cl)cc4)cc23)c1F [vemurafenib]
Summary of the method: (§1)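 The values are log-two fold changes in thermal stability compared with solvent controls and come from duplicates. They were obtained by TMTpro 16plex LC-MS/MS, with channel sums equalised, on the supernatant after 21,000xg for 90 min. That supernatant came from crude K562 extract at 1 mg/mL protein treated with 10 μM compound for 30 min, heated for 3 min across 48°C-58°C, pooled and brought to 0.5% NP-40 at 4°C.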

barasertib = compound: CCN(CCCOc1ccc2c(Nc3cc(CC(=O)Nc4cccc(F)c4)[nH]n3)ncnc2c1)CCOP(=O)(O)O [barasertib]
Summary of the method: as §1

[1] = compound: CC[C@@H]1C(=O)N(C)c2cnc(Nc3ccc(C(=O)NC4CCN(C)CC4)cc3OC)nc2N1C1CCCC1
Summary of the method: as §1

[2] = compound: CCn1c(C(=O)N(C2CC2)C2CC2)cc2c3c(ncn3C)c(Nc3cc(C)n(C)n3)nc21
Summary of the method: as §1

[3] = compound: CCn1cc(-c2ccnc3[nH]c(-c4cccc(CN(C)C)c4)cc23)c(-c2ccc(NC(=O)N(C)C)cc2)n1
Summary of the method: as §1

[4] = compound: CN1CCC(CNc2ccc3ncc(-c4cccc(OC(F)(F)F)c4)n3n2)CC1
Summary of the method: as §1

saracatinib = compound: CN1CCN(CCOc2cc(OC3CCOCC3)c3c(Nc4c(Cl)ccc5c4OCO5)ncnc3c2)CC1 [saracatinib]
Summary of the method: as §1

sotrastaurin = compound: CN1CCN(c2nc(C3=C(c4c[nH]c5ccccc45)C(=O)NC3=O)c3ccccc3n2)CC1 [sotrastaurin]
Summary of the method: as §1

alvocidib = compound: CN1CC[C@H](c2c(O)cc(O)c3c(=O)cc(-c4ccccc4Cl)oc23)[C@H](O)C1 [alvocidib]
Summary of the method: as §1

Tubastatin A = compound: CN1CCc2c(c3ccccc3n2Cc2ccc(C(=O)NO)cc2)C1 [Tubastatin A]
Summary of the method: as §1

[5] = compound: CNC(=O)C1=CC=CC=C1NC2=NC(=NC=C2Cl)NC3=C(C=C(C=C3)N4CCOCC4)OC
Summary of the method: as §1

defactinib = compound: CNC(=O)c1ccc(Nc2ncc(C(F)(F)F)c(NCc3nccnc3N(C)S(C)(=O)=O)n2)cc1 [defactinib]
Summary of the method: as §1

[6] = compound: CNc1nc(-c2ccc3c(N)n[nH]c3c2)cc(N2C[C@@H](C(=O)NC3CCCCC3)CC[C@H]2C)n1
Summary of the method: as §1

encorafenib = compound: COC(=O)N[C@@H](C)CNc1nccc(-c2cn(C(C)C)nc2-c2cc(Cl)cc(NS(C)(=O)=O)c2F)n1 [encorafenib]
Summary of the method: as §1

[7] = compound: COC(=O)[C@H](CCSC)NC(=O)C1=C(C=C(C=C1)NC[C@H](CS)N)C2=CC=CC=C2
Summary of the method: as §1

alisertib = compound: COc1cc(Nc2ncc3c(n2)-c2ccc(Cl)cc2C(c2c(F)cccc2OC)=NC3)ccc1C(=O)O [alisertib]
Summary of the method: as §1

gefitinib = compound: COc1cc2ncnc(Nc3ccc(F)c(Cl)c3)c2cc1OCCCN1CCOCC1 [gefitinib]
Summary of the method: as §1

[8] = compound: CCCS(=O)(=O)Nc1ccc(F)c(C(=O)c2c[nH]c3ncc(Cl)cc23)c1F
Summary of the method: as §1

volasertib = compound: CC[C@@H]1C(=O)N(C)c2cnc(Nc3ccc(C(=O)N[C@H]4CC[C@H](N5CCN(CC6CC6)CC5)CC4)cc3OC)nc2N1C(C)C [volasertib]
Summary of the method: as §1

[9] = compound: COc1cc2nc(-c3cc(F)ccc3O)nc(N[C@@H]3CNC[C@H]3C(C)(C)O)c2cc1OC
Summary of the method: as §1

Measured: log2 fold change

USP22 (UniProt Q9UPT9)
inactive: vemurafenib -0.019 | barasertib 0.008 | [1] 0.026 | [2] 0.034 | [3] 0.031 | [4] 0 | saracatinib -0.026 | sotrastaurin 0.018 | alvocidib 0.102 | Tubastatin A -0.044 | [5] 0.034 | defactinib 0.017 | [6] -0.027 | encorafenib -0.007 | [7] 0.055 | alisertib 0.02 | gefitinib -0.011

ZDHHC17 (UniProt Q8IUH5)
UniProt Q8IUH5, sequence (Q8IUH5 whole entry, looked up): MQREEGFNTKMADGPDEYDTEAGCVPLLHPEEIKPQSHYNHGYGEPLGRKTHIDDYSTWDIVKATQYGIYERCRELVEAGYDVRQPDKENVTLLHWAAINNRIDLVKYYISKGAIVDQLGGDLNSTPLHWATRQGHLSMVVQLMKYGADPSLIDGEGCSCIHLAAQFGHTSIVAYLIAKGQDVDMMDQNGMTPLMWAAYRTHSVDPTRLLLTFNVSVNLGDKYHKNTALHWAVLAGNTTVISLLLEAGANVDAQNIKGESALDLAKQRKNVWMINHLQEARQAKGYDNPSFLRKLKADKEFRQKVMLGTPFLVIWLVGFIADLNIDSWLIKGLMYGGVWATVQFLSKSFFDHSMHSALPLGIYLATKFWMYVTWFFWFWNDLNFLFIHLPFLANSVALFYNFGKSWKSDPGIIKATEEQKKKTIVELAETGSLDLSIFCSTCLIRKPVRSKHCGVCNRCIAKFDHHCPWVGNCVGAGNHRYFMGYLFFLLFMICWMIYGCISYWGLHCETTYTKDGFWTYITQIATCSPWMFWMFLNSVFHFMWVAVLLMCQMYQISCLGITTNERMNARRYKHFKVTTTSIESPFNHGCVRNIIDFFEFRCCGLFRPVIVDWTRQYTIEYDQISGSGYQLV
inactive: vemurafenib 0.058 | [8] 0.047 | [1] 0.077 | volasertib -0.071 | [2] 0.166 | [3] -0.346 | [4] 0.141 | saracatinib 0.205 | sotrastaurin 0.117 | alvocidib -0.44 | Tubastatin A 0.074 | defactinib -0.053 | [6] -0.04 | encorafenib -0.044 | [7] 0.183 | alisertib 0.037 | [9] -0.032 | gefitinib 0.24

ZNF845 (UniProt Q96IR2)
inactive: vemurafenib 0.085 | [8] -0.024 | barasertib 0.088 | volasertib -0.044 | [2] 0.135 | [3] -0.012 | [4] 0.078 | saracatinib -0.019 | sotrastaurin -0.012 | alvocidib 0.011 | Tubastatin A -0.149 | [5] 0.314 | defactinib -0.001 | [6] 0.093 | alisertib -0.018 | [9] 0.035 | gefitinib 0.035

WIPI2 isoform 6 (UniProt Q9Y4P8)
inactive: barasertib 0.04 | [3] -0.24 | [4] -0.016 | alvocidib -0.015

ZKSCAN8 (UniProt Q15776)
inactive: vemurafenib 0.049 | [8] -0.173 | [1] -0.019 | volasertib -0.17 | [2] -0.001 | saracatinib 0.028 | sotrastaurin 0.027 | Tubastatin A -0.053 | [5] 0.059 | defactinib 0.037 | [6] 0.009 | encorafenib 0.2 | [7] -0.206 | alisertib -0.084 | [9] -0.001 | gefitinib 0

ZNF644 (UniProt Q9H582)
inactive: vemurafenib 0.027 | barasertib 0.045 | [1] 0.047 | [2] -0.136 | [3] -0.05 | [4] -0.023 | saracatinib -0.086 | sotrastaurin 0.013 | alvocidib 0.003 | Tubastatin A -0.038 | [5] -0.058 | defactinib 0.025 | [6] -0.02 | encorafenib 0.028 | [7] -0.011 | alisertib -0.018 | gefitinib -0.024

UNKL (UniProt E9PDK2)
inactive: vemurafenib -0.118 | barasertib 0.047 | [1] -0.075 | saracatinib 0.002 | sotrastaurin -0.05 | defactinib -0.008 | [6] -0.042 | encorafenib 0.044 | [7] 0.106

WEE1 (UniProt P30291)
active: [5] 0.498
inactive: vemurafenib 0.029 | [8] 0.056 | barasertib 0.015 | [1] -0.25 | volasertib -0.032 | [2] -0.077 | saracatinib -0.016 | sotrastaurin -0.1 | Tubastatin A -0.194 | defactinib 0.145 | [6] -0.072 | encorafenib -0.035 | [7] 0.11 | alisertib 0.018 | [9] 0.055 | gefitinib 0.129

YBEY (UniProt P58557)
inactive: vemurafenib -0.119 | [1] -0.054 | saracatinib -0.058 | [5] -0.056 | defactinib 0.016 | [6] -0.066 | encorafenib -0.037 | [7] 0.071

ZYG11A (UniProt Q6WRX3)
inactive: [8] -0.15 | barasertib 0.286 | volasertib -0.017 | [2] -0.035 | [3] -0.16 | [4] 0.011 | alvocidib -0.18 | Tubastatin A 0.018 | [5] -0.013 | alisertib -0.08 | [9] 0.212 | gefitinib -0.029

ZNF593 (UniProt O00488)
UniProt O00488, sequence (O00488 whole entry, looked up): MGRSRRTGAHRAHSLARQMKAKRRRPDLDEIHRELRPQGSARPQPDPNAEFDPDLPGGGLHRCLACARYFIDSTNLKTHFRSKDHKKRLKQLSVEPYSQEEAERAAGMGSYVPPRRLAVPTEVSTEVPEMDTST
inactive: vemurafenib 0.001 | [8] 0.037 | barasertib -0.026 | [1] -0.174 | volasertib -0.034 | [2] 0.078 | [3] -0.012 | [4] 0.016 | saracatinib -0.012 | sotrastaurin -0.105 | alvocidib -0.005 | Tubastatin A -0.07 | [5] -0.135 | defactinib 0.044 | [6] -0.011 | encorafenib -0.006 | [7] -0.088 | [9] 0.231

ULK3 isoform 4 (UniProt Q6PHR2)
active: [3] -0.634
inactive: vemurafenib 0.022 | [8] -0.042 | barasertib 0.001 | [1] -0.196 | volasertib -0.139 | [4] -0.285 | saracatinib 0.18 | sotrastaurin -0.077 | alvocidib -0.014 | [5] 0.004 | defactinib 0.039 | [6] 0.016 | encorafenib -0.089 | [7] -0.061 | [9] 0.089

ZSCAN26 (UniProt Q16670)
inactive: sotrastaurin -0.239

WAS (UniProt P42768)
inactive: barasertib 0.046 | [1] 0.043 | [3] 0.007 | [4] 0.019 | saracatinib -0.136 | alvocidib -0.028 | [5] 0.032 | [6] 0.365 | encorafenib 0.004 | [7] 0.08 | alisertib -0.041 | gefitinib 0.215

UNC13A (UniProt Q9UPW8)
active: [3] -1.79
inactive: [4] 0.531 | alvocidib -0.643 | [5] -0.11 | alisertib -0.067 | gefitinib -0.076

UTRN isoform 2 (UniProt P46939)
UniProt P46939, sequence (P46939 whole entry, looked up): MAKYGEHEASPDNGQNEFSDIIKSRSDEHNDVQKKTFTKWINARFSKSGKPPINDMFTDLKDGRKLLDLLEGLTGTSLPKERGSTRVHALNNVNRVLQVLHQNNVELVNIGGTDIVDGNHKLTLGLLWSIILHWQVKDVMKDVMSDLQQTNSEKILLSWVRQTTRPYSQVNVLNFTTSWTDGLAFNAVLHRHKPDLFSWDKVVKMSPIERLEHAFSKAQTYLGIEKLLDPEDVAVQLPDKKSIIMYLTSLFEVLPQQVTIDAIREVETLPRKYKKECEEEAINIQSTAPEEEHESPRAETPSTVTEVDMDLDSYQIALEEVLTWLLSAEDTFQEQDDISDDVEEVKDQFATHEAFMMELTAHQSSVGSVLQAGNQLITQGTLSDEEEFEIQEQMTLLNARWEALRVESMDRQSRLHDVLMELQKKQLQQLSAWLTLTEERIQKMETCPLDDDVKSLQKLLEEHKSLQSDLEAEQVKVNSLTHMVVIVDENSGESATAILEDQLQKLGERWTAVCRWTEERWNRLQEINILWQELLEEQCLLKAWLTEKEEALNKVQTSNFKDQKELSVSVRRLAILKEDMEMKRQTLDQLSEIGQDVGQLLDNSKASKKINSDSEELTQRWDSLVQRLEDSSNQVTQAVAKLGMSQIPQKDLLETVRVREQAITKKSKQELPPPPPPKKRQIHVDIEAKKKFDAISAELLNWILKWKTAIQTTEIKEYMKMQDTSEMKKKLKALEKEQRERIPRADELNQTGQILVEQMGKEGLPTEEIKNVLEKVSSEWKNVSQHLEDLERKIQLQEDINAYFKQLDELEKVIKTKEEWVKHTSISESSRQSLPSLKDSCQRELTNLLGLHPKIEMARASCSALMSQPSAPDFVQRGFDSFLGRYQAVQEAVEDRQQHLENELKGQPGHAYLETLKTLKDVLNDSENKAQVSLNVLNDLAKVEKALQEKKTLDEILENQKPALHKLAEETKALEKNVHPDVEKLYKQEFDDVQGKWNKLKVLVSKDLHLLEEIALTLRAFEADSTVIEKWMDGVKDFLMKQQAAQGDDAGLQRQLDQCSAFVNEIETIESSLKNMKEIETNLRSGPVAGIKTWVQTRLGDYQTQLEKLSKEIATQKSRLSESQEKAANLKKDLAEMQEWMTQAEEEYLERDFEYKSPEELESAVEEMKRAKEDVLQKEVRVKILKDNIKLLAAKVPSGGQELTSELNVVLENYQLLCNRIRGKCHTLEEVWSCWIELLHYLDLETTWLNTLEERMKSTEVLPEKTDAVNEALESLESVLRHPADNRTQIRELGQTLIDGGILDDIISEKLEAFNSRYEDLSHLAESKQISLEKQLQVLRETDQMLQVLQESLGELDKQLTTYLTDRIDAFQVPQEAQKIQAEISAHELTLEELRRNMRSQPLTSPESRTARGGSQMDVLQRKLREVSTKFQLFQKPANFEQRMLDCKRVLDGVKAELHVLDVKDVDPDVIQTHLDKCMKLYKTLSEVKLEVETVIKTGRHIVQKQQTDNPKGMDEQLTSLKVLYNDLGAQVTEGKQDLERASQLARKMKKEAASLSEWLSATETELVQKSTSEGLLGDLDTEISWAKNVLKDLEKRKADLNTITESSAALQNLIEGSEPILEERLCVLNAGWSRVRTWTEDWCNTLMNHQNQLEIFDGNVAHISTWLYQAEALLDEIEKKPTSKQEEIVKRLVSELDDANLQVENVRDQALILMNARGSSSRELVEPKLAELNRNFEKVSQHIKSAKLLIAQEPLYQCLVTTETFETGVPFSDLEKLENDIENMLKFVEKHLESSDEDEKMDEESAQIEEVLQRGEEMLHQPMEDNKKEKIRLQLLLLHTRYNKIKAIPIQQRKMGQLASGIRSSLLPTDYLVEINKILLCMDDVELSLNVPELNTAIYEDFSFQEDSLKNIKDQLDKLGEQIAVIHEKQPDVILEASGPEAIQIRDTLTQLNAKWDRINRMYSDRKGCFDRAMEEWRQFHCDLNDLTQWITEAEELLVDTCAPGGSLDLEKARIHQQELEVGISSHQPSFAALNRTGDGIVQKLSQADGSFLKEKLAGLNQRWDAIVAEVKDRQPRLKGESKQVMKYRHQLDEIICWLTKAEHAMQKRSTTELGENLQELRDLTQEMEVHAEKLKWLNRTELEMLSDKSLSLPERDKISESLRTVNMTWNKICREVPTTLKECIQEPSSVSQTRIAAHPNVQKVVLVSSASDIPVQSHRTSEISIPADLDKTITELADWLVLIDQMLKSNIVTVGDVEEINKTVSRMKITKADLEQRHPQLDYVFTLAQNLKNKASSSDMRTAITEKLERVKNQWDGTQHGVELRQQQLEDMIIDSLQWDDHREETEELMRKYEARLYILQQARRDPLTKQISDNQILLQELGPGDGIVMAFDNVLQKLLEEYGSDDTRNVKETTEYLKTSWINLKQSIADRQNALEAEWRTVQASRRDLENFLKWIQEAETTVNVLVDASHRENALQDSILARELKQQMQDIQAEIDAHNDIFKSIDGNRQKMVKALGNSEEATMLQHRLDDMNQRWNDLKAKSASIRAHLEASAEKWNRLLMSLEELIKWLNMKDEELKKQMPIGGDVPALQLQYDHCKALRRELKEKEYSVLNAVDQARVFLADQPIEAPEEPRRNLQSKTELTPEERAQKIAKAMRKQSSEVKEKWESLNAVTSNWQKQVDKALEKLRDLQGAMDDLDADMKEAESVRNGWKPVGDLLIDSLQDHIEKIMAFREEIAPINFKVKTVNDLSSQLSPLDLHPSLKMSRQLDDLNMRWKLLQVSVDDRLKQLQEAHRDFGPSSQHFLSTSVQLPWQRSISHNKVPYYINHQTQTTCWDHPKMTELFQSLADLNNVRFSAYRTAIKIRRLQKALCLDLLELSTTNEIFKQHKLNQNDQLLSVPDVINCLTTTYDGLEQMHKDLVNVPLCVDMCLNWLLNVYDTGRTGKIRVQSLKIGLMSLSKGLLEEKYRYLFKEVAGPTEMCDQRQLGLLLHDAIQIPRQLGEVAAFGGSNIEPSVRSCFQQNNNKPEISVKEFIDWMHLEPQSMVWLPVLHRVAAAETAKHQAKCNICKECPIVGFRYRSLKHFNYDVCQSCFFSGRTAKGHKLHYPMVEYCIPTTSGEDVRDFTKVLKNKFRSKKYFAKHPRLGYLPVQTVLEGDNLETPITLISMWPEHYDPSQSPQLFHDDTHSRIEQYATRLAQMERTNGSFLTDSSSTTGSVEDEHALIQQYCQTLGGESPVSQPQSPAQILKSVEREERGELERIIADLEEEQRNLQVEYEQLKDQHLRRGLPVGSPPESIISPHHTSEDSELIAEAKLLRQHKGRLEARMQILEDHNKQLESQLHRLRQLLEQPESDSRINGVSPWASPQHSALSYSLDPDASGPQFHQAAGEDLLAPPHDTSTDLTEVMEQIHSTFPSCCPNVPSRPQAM
inactive: barasertib -0.019 | [1] -0.318 | [3] 0.148 | [4] -0.003 | alvocidib -0.084 | [5] -0.166 | encorafenib -0.012 | [7] -0.037

VHL (UniProt P40337)
inactive: vemurafenib 0.027 | barasertib -0.005 | [1] -0.065 | [2] -0.054 | [3] 0.11 | [4] -0.086 | saracatinib 0.019 | sotrastaurin -0.038 | alvocidib -0.06 | Tubastatin A -0.117 | [5] -0.009 | defactinib -0.034 | [6] -0.047 | encorafenib 0.143 | [7] -0.047 | alisertib 0.05 | gefitinib -0.029

VASN (UniProt Q6EMK4)
inactive: [1] 0.046 | [2] 0.023 | saracatinib 0.065 | Tubastatin A -0.161 | [5] -0.087 | [6] 0.096 | encorafenib 0.2 | [7] 0.02

ZSCAN21 (UniProt Q9Y5A6)
UniProt Q9Y5A6, sequence (Q9Y5A6 whole entry, looked up): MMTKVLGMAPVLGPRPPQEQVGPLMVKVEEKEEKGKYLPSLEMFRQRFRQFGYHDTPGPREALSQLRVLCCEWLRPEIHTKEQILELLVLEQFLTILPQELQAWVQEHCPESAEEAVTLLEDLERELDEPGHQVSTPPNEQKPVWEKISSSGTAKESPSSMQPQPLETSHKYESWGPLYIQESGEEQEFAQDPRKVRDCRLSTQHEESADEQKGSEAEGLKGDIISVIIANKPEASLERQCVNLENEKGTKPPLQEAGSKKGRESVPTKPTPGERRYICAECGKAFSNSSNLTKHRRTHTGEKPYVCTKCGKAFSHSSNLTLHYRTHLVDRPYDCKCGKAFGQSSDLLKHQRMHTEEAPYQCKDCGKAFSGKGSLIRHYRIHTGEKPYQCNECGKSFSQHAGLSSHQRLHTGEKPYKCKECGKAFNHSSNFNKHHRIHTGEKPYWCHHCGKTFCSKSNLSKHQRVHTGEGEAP
inactive: [1] -0.024 | [3] 0.043 | [4] 0.053 | alvocidib -0.11 | encorafenib 0.031 | [7] 0.103

XPOT (UniProt F5GYW6)
inactive: [8] -0.204 | volasertib -0.112 | [9] 0.121

ZFYVE19 isoform 3 (UniProt Q96K21)
inactive: [8] 0.048 | barasertib -0.037 | volasertib -0.231 | [9] -0.006

ZNF146 (UniProt Q15072)
inactive: saracatinib 0.247 | [6] 0.12

WSB1 (UniProt Q9Y6I7)
inactive: [2] 0.105 | [3] 0.078 | [4] 0.08 | saracatinib -0.159 | alvocidib 0.184 | Tubastatin A -0.014 | [6] 0.12

WIPI1 (UniProt Q5MNZ9)
UniProt Q5MNZ9, sequence (Q5MNZ9 whole entry, looked up): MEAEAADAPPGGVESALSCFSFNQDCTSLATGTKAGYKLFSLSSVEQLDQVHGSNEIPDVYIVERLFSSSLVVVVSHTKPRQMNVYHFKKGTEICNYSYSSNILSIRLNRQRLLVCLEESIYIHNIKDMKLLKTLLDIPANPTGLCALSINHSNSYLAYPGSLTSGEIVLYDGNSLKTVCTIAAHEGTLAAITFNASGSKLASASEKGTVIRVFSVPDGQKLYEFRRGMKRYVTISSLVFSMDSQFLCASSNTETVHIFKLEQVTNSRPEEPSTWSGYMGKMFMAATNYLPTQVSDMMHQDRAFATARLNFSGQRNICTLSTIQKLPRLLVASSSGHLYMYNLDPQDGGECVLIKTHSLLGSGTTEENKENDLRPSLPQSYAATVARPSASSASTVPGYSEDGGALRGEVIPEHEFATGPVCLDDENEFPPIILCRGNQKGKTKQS
inactive: [8] 0.044 | barasertib 0.04 | [1] 0.119 | volasertib -0.014 | [2] -0.043 | [3] -0.079 | [4] 0.022 | saracatinib 0.025 | sotrastaurin -0.074 | alvocidib -0.046 | Tubastatin A 0.013 | [5] 0.036 | [6] 0.099 | encorafenib -0.009 | [7] 0.029 | alisertib -0.189 | [9] 0.008 | gefitinib -0.017

ZNF652 (UniProt Q9Y2D9)
inactive: sotrastaurin -0.034

ZNF346 (UniProt Q9UL40)
inactive: [8] 0.007 | barasertib 0.013 | [1] 0.029 | volasertib -0.047 | [2] -0.018 | [3] 0.017 | [4] -0.051 | saracatinib 0.001 | sotrastaurin 0.011 | alvocidib 0.05 | Tubastatin A 0.036 | [5] -0.009 | [6] -0.029 | encorafenib -0.006 | [7] 0.062 | alisertib -0.03 | [9] 0.019 | gefitinib 0.046
